Tg IFNy HTS – inhibitors of Toxoplasma gondii growth with IFN-gamma. Toxoplasma gondii growth in IFN-gamma-treated host cells; active compounds read low. activity change, negative = inhibition, % (no concentration beside the values). 69,000 tested, 3.8% active; in the data active means activity change below about -70%, passing the limit was not always enough;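 further: host cells are HeLa cells infected with Toxoplasma gondii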
* marks the source's active call; other numbers are inactive results; i = inactive; ! = not confirmed by another sample. The entries come from a sample that favours hits as a whole.

SMILES | Tg IFNy HTS
Nc1nc2ccc(-c3nc4ccccc4[nH]3)cc2s1 | 470
COc1ccc(CNC(=O)Cn2ncc3c(N4CCCCCC4)ncnc32)cc1 | 6
COc1ccc(S(=O)(=O)Nc2ccc3c(c2)C(=O)N([C@@H](C)CO)C[C@@H](C)[C@H](CN(C)S(=O)(=O)c2ccc(Cl)cc2)OCCCC[C@H](C)O3)cc1 | -102*
CN(CC1CCN(c2ccccc2)C1)C(=O)c1cc2ncccn2n1 (centres undefined) | -43
CCN(C(=O)c1ccc(=O)n(C)c1)C(C)Cc1ccc(OC)cc1 (centres undefined) | 5
CNCC(O)Cn1c(C)c(C)c2ccccc21 (centres undefined) | -3
CSc1ncc(C(=O)N2CCC(COc3ccccn3)CC2)cn1 | 3
Cc1ccc(F)cc1NC(=O)c1c(O)c2cccnc2n(-c2ccc(F)cc2)c1=O | 47
CCOc1cccc(CNC(=O)c2c(O)c3cccnc3n(-c3cccc(F)c3)c2=O)c1 | 94
CCN1c2cc(C)ccc2-n2cccc2C12CCN(C(=O)NCc1ccccc1)CC2 | 60
Cc1nccn1CC1(O)CCN(C(=O)c2ccc(CN3CCCCC3)cc2)CC1 | -13
COc1ccc(CNC(=O)Cn2ncc3c(N4CCC(C)CC4)ncnc32)cc1 | -85*
CN(C)CC1CCC2(COCCN(C(=O)c3cscn3)C2)O1 (centres undefined) | -4
COc1cc2c(Oc3ccc4[nH]c(C)cc4c3F)ncnc2cc1OCCCN1CCCC1 | -59
COc1ccc2c(c1)NC1(CCN(C(=O)Cc3cccs3)CC1)c1cccn1-2 | 10
N#CC(C#N)=C(N)/C(C#N)=C/c1cc(O)c(O)c(O)c1 | -7
CC(C)n1c(C(=O)Nc2cccc(F)c2)nc2c1CCN(Cc1ccccc1)C2 | -30
Cc1ccc(C)c(-c2coc(-c3ccc(NC(=O)Nc4ccc5c(c4)OCO5)cc3)n2)c1 | 34
Cc1cccc(Nc2nc(-c3nnc(-c4ccccc4)o3)nc3ccccc23)c1 | 0
O=C(CCC1N=C2c3ccccc3N=C(SCc3cc(=O)n4cc(Cl)ccc4n3)N2C1=O)NCc1ccc2c(c1)OCO2 (centres undefined) | 11
COC(=O)C1=C(C)NC(C)=C(C(=O)OCCCN2CCC(c3ccccc3)(c3ccccc3)CC2)[C@H]1c1cccc([N+](=O)[O-])c1 | -71*!
Cc1ccc(S(=O)(=O)NCc2nc(-c3ccccc3)oc2C)cc1C | -106*
Cc1ccc(-c2nc(C(=O)Nc3cc(C)on3)c3n2CCCCC3)cc1 | -110*
CCOc1ccc(-n2cnnc2)cc1-n1cccc1 | -74*
COC(=O)Nc1cc(C)n(-c2ccccc2)n1 | -44
SMILES | Tg IFNy HTS
O=C(Nc1ccccc1F)N1CCn2nnc(COc3cccnc3)c2C1 | 27
Nc1nc(C2CCN(C(=O)CCc3ccccc3)CC2)ccc1C(=O)NCc1ccccc1 | -70
Cc1ccc(NC(=O)c2ncn3c(C4CCN(CC5CC5)CC4)ccnc23)c(C)c1 | 36
Cc1ccc(-c2nc(Cn3nnc(C(=O)Nc4cccc(Cl)c4C)c3C)c(C)o2)cc1 | -64
Cn1ccnc1CN1CC[C@@H](O)[C@@H]1Cc1cccnc1 | -5
CS(=O)(=O)N1CCOC2CCN(C(=O)Cc3cccnc3)CCC21 (centres undefined) | -24
C[C@H](CO)N1C[C@H](C)[C@H](CN(C)S(=O)(=O)c2cn(C)cn2)Oc2cc(C#Cc3cccc(F)c3)ccc2S1(=O)=O | -93*
COc1ccccc1-c1cc2c(=O)n(Cc3nc(-c4cccc(OC)c4OC)oc3C)ccn2n1 | -19
CN1CC2(CCCCN2C(=O)Cc2ccccc2)CC1=O (centres undefined) | 17
N#Cc1ccc(-c2ccc([C@@H]3[C@@H]4CN(Cc5cocn5)C[C@H]3N4)cc2)cc1 | -46
O=C(NCc1cc(Cl)c2c(c1)OCCCO2)c1cccc(Nc2ncccn2)c1 | -71*
O=C(NCc1cnc2n1CCN(Cc1ccsc1)C2)C1CC1 | 14
COc1ccc(-c2cccc(Cl)c2Cl)nn1 | 5
CC(C)CNC(=O)C1Cn2ccnc2C2(CCN(C(=O)C3CCOCC3)CC2)O1 (centres undefined) | 13
NC(N)=N/N=C/c1c(Cl)cccc1Cl | -4
CC(C)N1CCNC(=O)C1CC(=O)NCc1cc2ccc(F)cc2[nH]c1=O (centres undefined) | -3
c1ccc(-n2nnnc2N2CC3C4c5ccccc5C(c5ccccc54)C3C2)cc1 (centres undefined) | -42
CN(Cc1ccc2nsnc2c1)Cc1cc(-c2ccncc2)no1 | -1
Cc1nc(CCn2ncc3ccccc32)cc(NCCCN(C)c2ccccc2)n1 | 25
CCOc1ccc(-c2nc3c(s2)CN(S(=O)(=O)c2ccccc2)CC3)cc1 | -49
COc1ccc(-c2nc3c(s2)CN(S(=O)(=O)c2cccs2)CC3)cc1 | -94*
CCOC(=O)c1nc(Nc2ccc(CC)cc2)c2ccccc2n1 | -38
Cc1cc(C)c2c(c1)CC(C)(C)c1[nH]c(-c3ccc(Cl)cc3Cl)nc1-2 | -71*
CCOC(CN1CCN(CC(C)C(=O)c2ccccc2)CC1)c1ccccc1 (centres undefined) | -9
Cc1nc(C(F)(F)F)ccc1C(=O)NC1CCCN(Cc2cnn(C)c2C)CC1 (centres undefined) | 2
C[C@@H]1CCCCO[C@@H](CN(C)S(=O)(=O)c2ccccc2)[C@H](C)CN([C@@H](C)CO)C(=O)c2cc(NC(=O)Nc3ccc4c(c3)OCO4)ccc2O1 | 121
COc1nc(N)c(C#N)c(-c2ccc(Cl)cc2Cl)c1C#N | -33
COc1ccc(S(=O)(=O)Nc2ccc3c(c2)C(=O)N([C@H](C)CO)C[C@@H](C)[C@@H](CN(C)Cc2ccc(C(F)(F)F)cc2)OCCCC[C@@H](C)O3)cc1 | -11
